The results in this text go back to ChEMBL document CHEMBL3988442, “University of Dundee, Small-Polar-MMV Screening Library” (2021).

Holding throughout (parameters): scale not given: direction of the effect not stated beside the values
Assay [1] addresses Protein translocase subunit SecA (Escherichia coli (strain K12)) (UniProt P10408). As to the kind of experiment: Assay to Identify E. coli SecA ATPase Inhibitors. To be noted: 30 µM. It is filed as functional.
Assay [2] concerns the target T1, Ubiquitin-activating enzyme e1, putative (Leishmania donovani (strain BPK282A1)) (UniProt E9BSI1).
T1 sequence (whole entry): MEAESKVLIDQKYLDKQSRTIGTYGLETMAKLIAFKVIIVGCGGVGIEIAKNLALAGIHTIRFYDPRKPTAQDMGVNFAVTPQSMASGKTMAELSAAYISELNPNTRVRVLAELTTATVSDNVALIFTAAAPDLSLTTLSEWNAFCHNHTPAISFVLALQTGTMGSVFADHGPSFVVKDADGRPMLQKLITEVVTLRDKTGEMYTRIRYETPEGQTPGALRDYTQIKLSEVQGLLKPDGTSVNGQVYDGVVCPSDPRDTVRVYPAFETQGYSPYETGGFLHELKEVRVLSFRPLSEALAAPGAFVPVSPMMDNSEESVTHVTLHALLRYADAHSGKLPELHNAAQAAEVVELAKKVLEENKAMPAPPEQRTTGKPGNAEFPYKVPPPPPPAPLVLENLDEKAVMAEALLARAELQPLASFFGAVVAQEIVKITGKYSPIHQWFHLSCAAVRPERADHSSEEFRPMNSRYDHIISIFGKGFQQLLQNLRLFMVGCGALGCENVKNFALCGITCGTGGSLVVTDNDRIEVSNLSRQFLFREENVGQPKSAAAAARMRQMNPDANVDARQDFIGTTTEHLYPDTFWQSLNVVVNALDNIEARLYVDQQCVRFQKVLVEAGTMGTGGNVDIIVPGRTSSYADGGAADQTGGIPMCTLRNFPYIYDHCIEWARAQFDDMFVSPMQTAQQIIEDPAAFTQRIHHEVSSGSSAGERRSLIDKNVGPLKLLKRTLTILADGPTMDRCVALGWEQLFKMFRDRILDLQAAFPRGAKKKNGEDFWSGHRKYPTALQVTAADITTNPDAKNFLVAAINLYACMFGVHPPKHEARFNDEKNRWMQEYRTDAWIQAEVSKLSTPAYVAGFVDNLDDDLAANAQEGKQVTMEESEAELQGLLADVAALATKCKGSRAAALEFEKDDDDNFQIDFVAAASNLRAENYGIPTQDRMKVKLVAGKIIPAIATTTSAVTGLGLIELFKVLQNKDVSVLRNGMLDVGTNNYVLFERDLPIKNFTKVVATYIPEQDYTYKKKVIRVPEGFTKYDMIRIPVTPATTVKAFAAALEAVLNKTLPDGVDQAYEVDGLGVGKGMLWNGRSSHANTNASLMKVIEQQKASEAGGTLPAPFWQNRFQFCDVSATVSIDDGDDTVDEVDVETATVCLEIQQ
As to the kind of experiment: Leishmania donovani Ubiquitin Activating Enzyme (LdE1). The assay is classed as functional. To be noted: 30 µM.

Assay [3] concerns the target AMP-activated protein kinase, AMPK (Homo sapiens) (UniProt P54646+O43741+P54619+Q9UGJ0+Q9Y478+Q13131+Q9UGI9). The experiment in a line: AMP-dependent Kinase enzyme assay. An in vitro enzyme assay that detects ADP turnover that is directly proportional to AMPK activity. This uses naive AMPK that is activated during the assay with MK-8722. The assay is classed as functional. The settings on record: 30 µM.

The target in assay [4] is Sialic acid-binding Ig-like lectin 9 (Homo sapiens) (UniProt Q9Y336). As to the kind of experiment: Hs-Siglec9 ALPHAscreen SOP 20170721. The settings on record: 10 µM. (Alpha assays give light when donor and acceptor beads are brought close together.)
Sequence of Sialic acid-binding Ig-like lectin 9 (Homo sapiens) (Q9Y336 whole entry): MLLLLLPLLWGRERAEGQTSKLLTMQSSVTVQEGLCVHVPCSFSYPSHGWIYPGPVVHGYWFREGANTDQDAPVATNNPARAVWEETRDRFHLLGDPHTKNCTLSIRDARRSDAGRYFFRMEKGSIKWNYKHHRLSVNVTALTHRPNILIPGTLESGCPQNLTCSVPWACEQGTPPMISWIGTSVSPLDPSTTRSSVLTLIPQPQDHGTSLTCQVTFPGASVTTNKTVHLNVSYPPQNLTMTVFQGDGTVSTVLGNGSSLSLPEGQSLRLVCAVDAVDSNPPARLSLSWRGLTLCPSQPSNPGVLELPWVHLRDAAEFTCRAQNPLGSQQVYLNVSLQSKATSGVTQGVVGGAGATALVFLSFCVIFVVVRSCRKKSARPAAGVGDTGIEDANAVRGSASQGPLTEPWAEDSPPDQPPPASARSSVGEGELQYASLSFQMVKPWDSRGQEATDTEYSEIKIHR
The test system of a further assay is Trypanosoma cruzi. As to the kind of experiment: Trypanosoma cruzi phosphomannomutase and mannose-1-phosphate guanylyltransferase assay. The assay is classed as functional. The settings on record: 10 µM.
Assay [5] deals with T2, Arginase-2, mitochondrial (Homo sapiens) (UniProt P78540).
T2 sequence (whole entry): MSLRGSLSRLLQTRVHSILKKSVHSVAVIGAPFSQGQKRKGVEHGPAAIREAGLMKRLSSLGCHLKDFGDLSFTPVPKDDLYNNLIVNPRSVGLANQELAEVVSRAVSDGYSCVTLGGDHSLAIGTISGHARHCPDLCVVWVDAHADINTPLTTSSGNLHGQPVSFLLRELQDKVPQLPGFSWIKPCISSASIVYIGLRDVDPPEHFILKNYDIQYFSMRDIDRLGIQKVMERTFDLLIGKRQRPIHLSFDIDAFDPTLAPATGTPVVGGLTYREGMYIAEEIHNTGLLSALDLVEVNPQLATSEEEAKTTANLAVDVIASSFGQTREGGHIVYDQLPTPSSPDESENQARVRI
As to the kind of experiment: in vitro enzyme assay to detect the production of urea directly proportional to the activity of Arginase II. Note: in the data most compounds retested in dose-response had high values. The assay is classed as functional. To be noted: 33.3 µM.

The target of assay [6] is T3, Proteasome subunit beta (Trypanosoma cruzi) (UniProt O96673).
T3 sequence (whole entry): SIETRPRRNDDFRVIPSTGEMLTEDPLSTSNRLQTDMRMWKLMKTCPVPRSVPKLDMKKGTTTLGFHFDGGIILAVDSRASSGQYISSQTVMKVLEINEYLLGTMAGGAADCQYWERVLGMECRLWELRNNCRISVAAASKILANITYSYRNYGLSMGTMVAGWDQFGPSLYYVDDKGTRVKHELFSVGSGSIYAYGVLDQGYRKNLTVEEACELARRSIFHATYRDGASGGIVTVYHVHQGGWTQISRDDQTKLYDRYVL
As to the kind of experiment: Trypanosoma cruzi proteasome chymotrypsin-like activity (TcProtChymo) assay. Note: in the data most compounds retested in dose-response had high values. It is filed as functional. The settings on record: 9.37 µM.

For a further assay, the species on record is Homo sapiens. The experiment in a line: To identify inhibition of the IFN signalling (Jak-Stat) pathway via expression of an eGFP reporter gene under the control of an IFN-stimulated response element (ISRE) containing MxA promoter. The assay is classed as functional. The settings on record: 30 µM. On the technique in general: In a reporter assay the amount or activity of a reporter protein is the signal.

The target in assay [7] is T4, Tyrosyl-tRNA synthetase, putative (Trypanosoma cruzi (strain CL Brener)) (UniProt Q4DSP6).
T4 sequence (whole entry): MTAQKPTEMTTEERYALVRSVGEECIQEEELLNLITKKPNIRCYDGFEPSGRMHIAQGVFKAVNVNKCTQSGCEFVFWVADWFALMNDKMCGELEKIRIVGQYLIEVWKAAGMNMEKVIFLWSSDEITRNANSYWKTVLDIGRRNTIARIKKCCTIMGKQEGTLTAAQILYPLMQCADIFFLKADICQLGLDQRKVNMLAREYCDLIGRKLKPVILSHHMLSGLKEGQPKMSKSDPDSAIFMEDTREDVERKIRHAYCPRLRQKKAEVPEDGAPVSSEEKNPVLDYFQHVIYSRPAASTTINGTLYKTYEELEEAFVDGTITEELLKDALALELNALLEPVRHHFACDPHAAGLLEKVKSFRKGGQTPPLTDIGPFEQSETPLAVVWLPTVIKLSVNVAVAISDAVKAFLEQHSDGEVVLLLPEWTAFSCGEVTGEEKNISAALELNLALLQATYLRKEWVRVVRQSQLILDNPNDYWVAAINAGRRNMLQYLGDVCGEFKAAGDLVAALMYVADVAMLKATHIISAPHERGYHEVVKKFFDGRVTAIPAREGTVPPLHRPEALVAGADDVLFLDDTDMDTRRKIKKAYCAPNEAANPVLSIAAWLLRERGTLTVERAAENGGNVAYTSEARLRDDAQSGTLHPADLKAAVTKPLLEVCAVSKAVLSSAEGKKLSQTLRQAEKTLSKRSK
The experiment in a line: Trypanosoma cruzi tyrosyl tRNA synthetase (TcYRS) _High Tyrosine SOP. Note: in the data most compounds retested in dose-response had high values. The assay is classed as functional. To be noted: 30 µM.

The target in assay [8] is T4, Tyrosyl-tRNA synthetase, putative (Trypanosoma cruzi (strain CL Brener)). The experiment in a line: Trypanosoma cruzi tyrosyl tRNA synthetase (TcYRS) SOP. The assay is classed as functional. The settings on record: 30 µM.
The target of assay [9] is Chromo domain-containing protein 1 (Saccharomyces cerevisiae (strain ATCC 204508 / S288c) (Baker's yeast)) (UniProt P32657). The experiment in a line: ScCHD-1 Enzyme Inhibition Assay. Note: in the data most compounds retested in dose-response had high values. The assay is classed as functional. To be noted: 30 µM.
Sequence of Chromo domain-containing protein 1 (Saccharomyces cerevisiae (strain ATCC 204508 / S288c) (Baker's yeast)) (P32657 whole entry, the tested form may be a part): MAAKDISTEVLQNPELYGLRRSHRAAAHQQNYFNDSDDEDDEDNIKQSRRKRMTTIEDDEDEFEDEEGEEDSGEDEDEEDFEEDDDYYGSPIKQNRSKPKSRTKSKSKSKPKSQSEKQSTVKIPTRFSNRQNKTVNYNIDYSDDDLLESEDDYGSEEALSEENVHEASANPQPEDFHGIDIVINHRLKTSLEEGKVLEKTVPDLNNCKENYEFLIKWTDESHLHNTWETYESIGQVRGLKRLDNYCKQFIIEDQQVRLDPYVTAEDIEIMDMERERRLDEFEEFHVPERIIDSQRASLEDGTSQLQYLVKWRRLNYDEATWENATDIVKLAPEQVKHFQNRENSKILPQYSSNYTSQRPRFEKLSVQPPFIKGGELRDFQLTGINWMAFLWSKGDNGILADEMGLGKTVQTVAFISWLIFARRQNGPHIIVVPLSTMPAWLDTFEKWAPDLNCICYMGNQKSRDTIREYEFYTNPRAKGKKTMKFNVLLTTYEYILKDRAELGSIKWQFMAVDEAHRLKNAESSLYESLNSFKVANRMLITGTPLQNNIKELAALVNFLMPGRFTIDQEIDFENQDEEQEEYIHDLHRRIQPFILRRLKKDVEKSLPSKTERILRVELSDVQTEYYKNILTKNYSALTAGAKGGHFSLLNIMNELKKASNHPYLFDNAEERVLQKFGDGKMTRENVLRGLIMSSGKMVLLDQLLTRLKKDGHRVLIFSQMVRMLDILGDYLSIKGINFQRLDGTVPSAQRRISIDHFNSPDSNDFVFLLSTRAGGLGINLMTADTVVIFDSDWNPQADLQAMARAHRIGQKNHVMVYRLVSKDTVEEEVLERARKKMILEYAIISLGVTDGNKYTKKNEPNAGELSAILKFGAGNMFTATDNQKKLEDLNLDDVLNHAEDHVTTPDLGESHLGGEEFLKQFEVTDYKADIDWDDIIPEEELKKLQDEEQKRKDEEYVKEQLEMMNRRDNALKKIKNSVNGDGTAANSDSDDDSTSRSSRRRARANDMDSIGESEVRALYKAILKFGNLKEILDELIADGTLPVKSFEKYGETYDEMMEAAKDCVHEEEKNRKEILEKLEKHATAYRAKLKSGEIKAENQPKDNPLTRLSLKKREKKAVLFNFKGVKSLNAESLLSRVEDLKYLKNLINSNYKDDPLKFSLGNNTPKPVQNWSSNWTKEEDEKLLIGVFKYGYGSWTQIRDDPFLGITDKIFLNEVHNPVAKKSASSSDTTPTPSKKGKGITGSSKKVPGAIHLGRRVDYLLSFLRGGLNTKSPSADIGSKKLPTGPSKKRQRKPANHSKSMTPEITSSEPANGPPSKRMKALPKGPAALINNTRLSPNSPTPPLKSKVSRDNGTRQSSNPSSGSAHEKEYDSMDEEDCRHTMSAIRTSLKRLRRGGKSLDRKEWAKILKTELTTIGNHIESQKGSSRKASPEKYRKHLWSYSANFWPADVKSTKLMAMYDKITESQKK

For some assays here: Entries with a potency or affinity are not part of this list.

Sequence of Protein translocase subunit SecA (Escherichia coli (strain K12)) (P10408 whole entry): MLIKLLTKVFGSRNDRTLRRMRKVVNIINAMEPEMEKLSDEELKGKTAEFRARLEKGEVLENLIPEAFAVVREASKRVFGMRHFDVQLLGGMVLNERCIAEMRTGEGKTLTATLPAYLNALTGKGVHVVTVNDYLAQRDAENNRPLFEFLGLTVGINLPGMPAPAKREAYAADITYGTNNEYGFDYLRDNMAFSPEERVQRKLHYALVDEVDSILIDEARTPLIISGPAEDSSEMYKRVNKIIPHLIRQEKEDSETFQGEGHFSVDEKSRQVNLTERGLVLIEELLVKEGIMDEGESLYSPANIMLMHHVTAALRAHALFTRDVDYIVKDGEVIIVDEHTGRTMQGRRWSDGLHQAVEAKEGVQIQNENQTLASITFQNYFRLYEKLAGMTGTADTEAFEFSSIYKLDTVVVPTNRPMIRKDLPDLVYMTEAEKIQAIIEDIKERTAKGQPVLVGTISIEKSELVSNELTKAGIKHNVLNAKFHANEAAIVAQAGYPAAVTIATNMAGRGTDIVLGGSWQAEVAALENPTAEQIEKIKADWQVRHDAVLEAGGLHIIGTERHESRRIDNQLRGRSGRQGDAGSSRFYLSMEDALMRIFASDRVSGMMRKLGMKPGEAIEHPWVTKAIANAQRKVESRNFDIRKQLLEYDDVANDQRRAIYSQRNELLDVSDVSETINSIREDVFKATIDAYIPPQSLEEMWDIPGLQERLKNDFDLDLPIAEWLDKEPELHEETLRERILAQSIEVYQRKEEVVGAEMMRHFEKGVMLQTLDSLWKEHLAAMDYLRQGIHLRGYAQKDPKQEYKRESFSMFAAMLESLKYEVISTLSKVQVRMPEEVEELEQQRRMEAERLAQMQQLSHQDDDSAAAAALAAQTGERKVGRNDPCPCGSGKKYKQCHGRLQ

On to `Cc1ccc2cc(CNCCCN3CCOCC3)c(=O)[nH]c2c1`, for which the Percent Effect was -3.73% in [1]; 4.05% in assay [2]; 11.3% in assay [3]; 5.46% in assay [4]; 0.395% with Trypanosoma cruzi; -0.696% in [5]. Also, the Percent Effect in assay [6] is 6.08%; in the assay filed under Homo sapiens, 12%; in assay [7], 5.38%; in assay [8] it was 9.09%; in assay [9], -7.66%.
Turning to `O=C(CCN1CCOC(Cn2cccn2)C1)NC1CCCC1` (stereo not given), the Percent Effect in [1] is -6.8%; in assay [2] it was 19%; in assay [3], -3.66%; in assay [4], -3.31%; with Trypanosoma cruzi, 3.59%; in [5], 0.215%. Further, the Percent Effect was 15.4% in assay [6]; 4.11% in the assay listed under Homo sapiens; 8.33% in assay [7]; 5.06% in [8]; -15.2% in assay [9].
For `CCN1CCC(NC(=O)CN2CCc3c(ncn3C)C2)CC1`, the Percent Effect in assay [1] was -4.55%; in assay [2], 6.33%; in [3], -3.84%; in assay [4] it was -0.206%; in the assay with Trypanosoma cruzi, -3.59%; in [5], 6.24%. Moreover, the Percent Effect in assay [6] is 9.43%; in the assay filed under Homo sapiens it was 10.1%; in assay [7], -7.29%; in [8], 0%; in assay [9], -5.67%.
For the molecule `Cc1nnc(C(C)NCC2(c3c(F)cccc3F)CCCC2)o1` (stereo not given), the Percent Effect in assay [1] was -2.54%; in assay [2], -2.7%; in assay [3] it was -3.85%; in [4], 0.273%; in the assay on Trypanosoma cruzi, -0.965%; in [5], 1.91%. Besides, the Percent Effect in assay [6] is 7.93%; in the assay listed under Homo sapiens it was 14.7%; in assay [7], 0.529%; in assay [8], 9.76%; in assay [9], -3.86%.
`CCCc1nc(CN2CCCC2Cn2cncn2)cs1` (stereo not given): the Percent Effect in [1] was -3.84%; in [2] it was 12.7%; in assay [3], -5.8%; in assay [4], 9.38%; with Trypanosoma cruzi it was 3.87%; in assay [5], -24.3%. The Percent Effect in assay [6] is 5.98%; in the assay listed under Homo sapiens, 4.39%; in [7] it was 10.3%; in [8] it was 24.1%; in [9], -3.42%.
As for `Cc1cccn2c(=O)cc(CN3CCCCC3Cn3cncn3)nc12` (stereo not given), the Percent Effect was -9.82% in [1]; -2.7% in assay [2]; -1.37% in [3]; -1.48% in [4]; -4.2% in the assay on Trypanosoma cruzi; -1.74% in assay [5]. The Percent Effect in assay [6] was 9.53%; in the assay listed under Homo sapiens, -10.4%; in [7] it was -1.07%; in assay [8] it was -6.17%; in [9], -6.48%.
Consider `COCC1CN(C(=O)c2ccoc2C)Cc2nccn2C1` (stereo not given), for which the Percent Effect in assay [1] is -6.75%; in assay [2], 0%; in [3], 10.2%; in [4] it was -5.59%; in the assay on Trypanosoma cruzi, -6.3%; in assay [5], 0.233%. Also, the Percent Effect is 2.03% in assay [6]; 12.3% in the assay filed under Homo sapiens; -3.19% in assay [7]; 1.28% in [8]; -4.85% in assay [9].
Consider `CCN1CCC2(CC1)CC(NC(=O)N(C)C)c1cc(C)ccc12` (stereo not given), for which the Percent Effect in [1] was -2.37%; in assay [2], 16%; in [3], 4.2%; in assay [4] it was 0.476%; with Trypanosoma cruzi, 3.28%; in assay [5], -52.9%. The Percent Effect is 14.4% in assay [6]; -15.2% in the assay filed under Homo sapiens; 8.33% in assay [7]; -50% in assay [8]; -7.48% in assay [9].
For the molecule `Cn1cnc2c1C(COCC1CC1)CN(Cc1ccc3c(c1)OCO3)C2` (stereo not given), the Percent Effect in assay [1] is -5.21%; in [2] it was -2.7%; in [3] it was 15%; in assay [4], -2.11%; in the assay on Trypanosoma cruzi it was -0.977%; in [5], -3.75%. Besides, the Percent Effect is 0.0845% in assay [6]; 12.3% in the assay filed under Homo sapiens; 2.97% in assay [7]; -1.22% in assay [8]; -2.11% in assay [9].
`CN(CC(F)(F)F)C(=O)C1CSCN1C(=O)OC(C)(C)C` (stereo not given): the Percent Effect in [1] was -2.64%; in assay [2] it was 2.74%; in [3], -4.74%; in [4], -3.23%; with Trypanosoma cruzi, -3.33%; in [5], 2.27%. For the same molecule, the Percent Effect in [6] was 11.9%; in the assay listed under Homo sapiens it was 2.3%; in assay [7] it was 1.07%; in assay [8] it was 7.5%; in assay [9], -1.01%.
